According to PubChem BioAssay:
Calls of active or inactive are those of the source.

What was measured:
[1] = tested on: XIP peptide (Xip251-270) binding; assay: XIP fragment 251-270 binding compounds – biochemical, small-molecule microarray, fluorescence 635/667 nm, 0.1 µg/mL protein, primary screen (AID 1182); settings: fluorescent protein binding, 635 nm, higher = more signal, called active from +8 up or from −8 down
[2] = tested on: XIP peptide (Xip251-270); assay: compounds binding XIP fragment 251-270 – biochemical, small-molecule microarray, fluorescence 635/667 nm, 0.5 µg/mL protein, primary screen (AID 1183); settings: fluorescence 635 nm, higher = more signal
[3] = blood-stage malaria parasite viability loss – strain 3D7, DAPI fluorescence, 100 nL, primary screen (AID 1184);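 also: parasites grown inside human red blood cells in medium with human serum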; settings: P. falciparum 3D7 growth, 3 d, higher = more signal
[4] = molecular target: Homeobox protein Hox-A13 (Mus musculus) (UniProt Q62424); assay: disruptors of Hoxa13 oligonucleotide interaction – biochemical, fluorescence polarization, labeled oligonucleotide, primary screen (AID 1185); settings: Hoxa13:DNA binding, 15 min, higher = more signal, called active from +8 up or from −8 down
Sequence of Homeobox protein Hox-A13 (Mus musculus) (Q62424 whole entry, looked up): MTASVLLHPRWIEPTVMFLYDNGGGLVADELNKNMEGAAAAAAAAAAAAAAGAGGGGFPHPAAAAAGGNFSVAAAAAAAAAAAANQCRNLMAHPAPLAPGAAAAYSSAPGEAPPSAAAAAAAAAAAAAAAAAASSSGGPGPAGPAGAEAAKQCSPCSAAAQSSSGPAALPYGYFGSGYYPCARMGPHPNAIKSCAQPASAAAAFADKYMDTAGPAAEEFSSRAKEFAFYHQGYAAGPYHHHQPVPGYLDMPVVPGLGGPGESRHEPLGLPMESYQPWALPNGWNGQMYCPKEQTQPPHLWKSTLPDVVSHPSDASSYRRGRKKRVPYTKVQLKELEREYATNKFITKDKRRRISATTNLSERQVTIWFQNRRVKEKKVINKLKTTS

SMILES | composite z-score [1] | composite z-score [2] | z-score [3] | z-score [4]
CC#CCOCCC=C1c2ccccc2[C@@H](OC)[C@@H]1C | 0.772 (inactive) | 0.0938 | -1.02 | -3 (inactive)
COC(=O)CC=C[C@@H](C)[C@@H](C=NOC(C)CN1CCCCc2nc(C)c(C)cc21)NS(=O)(=O)c1ccc(C)cc1 (some centres not stated) | -0.598 (inactive) | -0.0903 | 0.453 | -0.327 (inactive)
CCOC(=O)NN=C1C[C@@H](O)[C@@H](O)[C@@H]2[C@@H]3C(=O)N(c4ccc(F)cc4F)C(=O)[C@@H]3CC[C@H]12 | 0.192 (inactive) | -0.119 | -1.36 | 1.14 (inactive)
C[C@@H](c1ccccc1)N1C(=O)[C@H]2[C@H]3[C@H](O)[C@H](O)CC(=NNC(=O)OCc4ccccc4)[C@@H]3CC[C@H]2C1=O | 0.101 (inactive) | 0.209 | 0.556 | 0.963 (inactive)
CC(C)=CCCC(C)=CCON=C1C[C@@H](O)[C@@H](O)[C@@H]2[C@@H]3C(=O)N(Cc4ccc5c(c4)OCO5)C(=O)[C@@H]3CC[C@H]12 | 0.165 (inactive) | 0.17 | -0.348 | -4.72 (inactive)
O=C1CCCC=C1C(O)c1ccc([N+](=O)[O-])cc1 (configuration not stated) | -0.542 (inactive) | 0.852 | 0.938 | 0.164 (inactive)
COc1ccc(O[C@H]2C=C[C@@H](c3ccccc3)O[C@@H]2CON=C2c3cc(OC)ccc3O[C@H](c3cccc(OC)c3)[C@H]2O)cc1 | -0.167 (inactive) | -0.338 | 0.106 | 1.67 (inactive)
COc1cccc([C@H]2Oc3ccc(OC)cc3C(=NO[C@@H](C)c3cc(-c4c(C)cc(C)cc4C)no3)[C@@H]2O)c1 | -0.294 (inactive) | 0.0817 | -0.24 | 0.621 (inactive)
